TEAD-YAP block – TEAD-YAP interaction inhibition; HEK-TIYL cells, TEAD-Gal4/YAP UAS-luciferase luminescence; inhibition, % at 9.12 µM; actives 1.4% (n = 640,000); in the data active = inhibition above about 32%;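 also: 0% = median of test compound wells and 100% = reference inhibitor wells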
MITF primary – blocks human microphthalmia-associated transcription factor. AID 1259374. actives 0.91% (n = 650,000). AlphaScreen MITF homodimerization, bead proximity signal. inhibition, % at 2.6 µM. O75030; in the data active = inhibition above about 50%;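 also: 0% = vehicle wells with protein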
FBW7 activator – human FBW7 E3 ligase activation, primary screen. normalized activity (activation), % at 26.1 µM. AlphaScreen FBW7–phospho-cyclin E peptide binding, activator screen. Q969H0. actives 0.13% (n = 650,000); in the data active = normalized activity above about 1.9%;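 also: purified mutant Fbw7 with reduced substrate affinity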
GPR151 activ – activators of human GPR151; PathHunter beta-arrestin GPR151 cells, luminescence; Q8TDV0; activation, % at 11.2 µM; actives 1% (n = 650,000); in the data active = activation above about 4.9%;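 also: 0% = median of compound wells and 100% = cells with positive control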
Target sequence (Q8TDV0 whole entry, looked up): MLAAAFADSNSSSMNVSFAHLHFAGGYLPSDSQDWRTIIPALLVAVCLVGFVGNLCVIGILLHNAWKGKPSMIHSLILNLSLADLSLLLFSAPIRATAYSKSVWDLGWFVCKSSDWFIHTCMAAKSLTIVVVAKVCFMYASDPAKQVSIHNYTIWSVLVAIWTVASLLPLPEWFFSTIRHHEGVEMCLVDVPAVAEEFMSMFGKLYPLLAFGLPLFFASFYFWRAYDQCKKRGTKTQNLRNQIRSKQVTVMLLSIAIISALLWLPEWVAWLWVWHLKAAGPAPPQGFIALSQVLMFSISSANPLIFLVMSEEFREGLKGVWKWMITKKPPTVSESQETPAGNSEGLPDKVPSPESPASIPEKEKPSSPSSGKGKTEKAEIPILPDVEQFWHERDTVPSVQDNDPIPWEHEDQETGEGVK
Starred values were filed as active, the others as inactive; ! = not confirmed by another sample. Rows were chosen to be rich in hits. Some 3.5% of all compounds tested hit in one or more screens of this group.

SMILES	TEAD-YAP block	MITF primary	FBW7 activator	GPR151 activ
CCOC(=O)c1c(NC(=S)NC(=O)c2cccs2)sc(C)c1C	2.2	3.8	0.0	1.8
COc1cc(/C=N/NC(=O)c2cccc(NC(C)=O)c2)cc(Cl)c1O	-0.5	62.6*	-0.5	0.0
Oc1ccc(/C=N/NC(=S)NCCN2CCOCC2)c(O)c1	-6.4	93.6*	-1.2	1.6
CC(C)(C)c1nnc(N/N=C/c2ccc(O)cc2)[nH]c1=O	13.6	3.3	-0.1	2.2
COC(=O)C1=NN(C(=O)Cc2ccccc2)C(O)(C(C)(C)C)C1 (configuration not stated)	-0.9	16.1	2.0*	-0.4
COc1cc(CN2CCC(c3nc(-c4cccnc4)no3)CC2)cc(OC)c1	-11.3	-0.5	0.2	3.1
c1coc(CN2CCN(Cc3ccncc3)CC2)c1	-12.5	34.8	0.2	1.0
O=C(NCCO)/C(=C/c1cccc([N+](=O)[O-])c1)NC(=O)c1cccc(Br)c1	0.3	3.9	0.1	0.8
Cc1ccc2nc(-c3ccc(O)cc3)oc2c1	97.5*	1.9	0.1	-6.0
COc1cc(Nc2nc(NC3CCC(O)CC3)nc3c2ncn3-c2ccsc2)cc(OC)c1OC (configuration not stated)	68.3*	15.3	-0.1	0.2
COc1ccc(/C=C2/Sc3ccc(C(=O)NC4CCCC4)cc3NC2=O)cc1OC	2.8	4.7	0.0	-0.5
COc1ccc(CCNc2nc(Nc3ccc(N4CCOCC4)cc3)nc3c2ncn3-c2ccsc2)cc1	62.3*	16.6	-0.2	1.1
CCCCNC(=O)COc1cc(=O)n(C)c2ccccc12	11.8	2.4	-0.1	-0.3
CCCN1CCN(C(=O)c2sc3ncnc(N(CC)CC)c3c2C)CC1	2.7	7.1	0.0	0.7
Cc1ccc(-c2csc(NC(=O)/C=C/c3cccs3)n2)o1	-16.2	-5.8	0.1	0.6
Cc1cc(Br)ccc1NC(=O)C(F)(F)F	-4.1	6.2	-0.1	-1.5
COc1cccc2cc(-c3cn4ccccc4n3)c(=O)oc12	41.9*	7.0	0.1	-6.1
O=C(NC1=NCCC1)c1ccccc1[N+](=O)[O-]	-3.8	14.1	-0.1	-0.8
CCCNc1nc(SC)nc2c1cnn2CCNC(=O)c1ccc(F)cc1	4.5	1.4	0.0	-0.4
CC(=O)c1ccc2c(c1)[C@@H]1C=CC[C@@H]1[C@H](c1ccc(C(=O)O)cc1)N2	-7.0	62.4*	-1.1	-0.7
O=C(c1cc2c(=O)oc3ccccc3c2s1)N1CCC2(CC1)OCCO2	-1.6	6.8	0.0	0.2
O=C(/C=C/c1ccc(Cl)cc1)Nc1ccc(CN2CCOCC2)cc1	40.8*	-1.0	0.0	0.0
COc1ccccc1NC(=O)CSc1nnc(-c2ccc(Cl)cc2)n1N	-5.8	0.8	-0.3	-1.1
Cc1cc(C)cc(NC(=O)COC(=O)c2cc[n+]([O-])cc2)c1	1.3	-4.6	0.1	-0.4
Cc1nc2ncccn2c1-c1csc(Nc2ccc(Cl)cc2)n1	54.3*	-1.7	-0.1	-1.1
SMILES	TEAD-YAP block	MITF primary	FBW7 activator	GPR151 activ
CN1/C(=C/C(=C/c2sc3ccccc3[n+]2C)C2CCC2)Sc2ccccc21	71.7*	26.7	0.0	-0.2
COc1cc(Nc2nc(Nc3ccc(N4CCOCC4)cc3)c3ncn(C(C)C)c3n2)cc(OC)c1OC	33.5*	16.7	-0.1	1.4
Cc1cc(C)nc(Nc2ccc(Nc3ccccc3)cc2)n1	32.5*	7.4	-0.3	-2.5
Fc1ccc(N2CN(Cc3ccco3)CNC2=S)cc1	12.4	4.1	0.2	-0.4
CC(=O)c1cccc(NC(=O)C(C)N2C(=O)C3C4C=CC(C5CC45)C3C2=O)c1 (configuration not stated)	7.4	12.3	-0.1	0.4
CN1C(C(=O)Nc2ccccn2)=C(O)c2sccc2S1(=O)=O	-4.5	8.8	2.0*!	-0.3
Cc1cccc(NC(c2ccccn2)c2ccc3ccc(C)nc3c2O)n1 (configuration not stated)	48.6*	15.3	-0.1	1.8
COc1ccc(CN2CCN(Cc3ccc4c(c3)OCO4)CC2)cc1C	3.2	37.7	0.0	0.8
CC(C)c1cc(C(=O)Nc2cccc(O)c2)no1	80.6*	11.8	-0.2	-4.4
CC(=O)c1ccc(N2CCN(CC(=O)Nc3cccc4nsnc34)CC2)cc1	13.3	10.2	0.2	-0.2
CC(C)N(CCNc1nc(-c2ccc(C(=O)NC3CC3)cc2)nc2c1ncn2-c1ccccc1)C(C)C	9.8	9.6	0.2	1.4
c1ccc(Nc2cc(Nc3nccc4ccccc34)ncn2)cc1	-17.1	-9.7	-0.1	0.6
COc1ccc(COC(=O)c2c(SC)nsc2SC)cc1	37.9*	1.3	-0.3	-1.9
O=c1oc2ccccc2cc1-c1cn2ccccc2n1	74.6*	0.7	0.1	-10.8
c1ccc(-n2cnc3c(NC4CC4)nc(-c4ccc(N5CCOCC5)nc4)nc32)cc1	45.1*	10.6	0.6	-1.2
Cc1ccccc1Cc1c(C)nc2c(C(=O)N3CCN(c4cccc(Cl)c4)CC3)cnn2c1C	4.2	6.5	0.1	2.9
CC(C)CCCC(C)Nc1ncnc2sccc12 (configuration not stated)	48.0*	14.2	0.4	2.4
CCc1c(C)nc2ncnn2c1N1CCCC(C(=O)Nc2nnc(C)s2)C1 (configuration not stated)	47.8*	-1.1	-0.1	1.2
Cc1cccc(NC(c2cccc(C)n2)c2ccc3ccc(C)nc3c2O)n1 (configuration not stated)	-17.0	15.1	0.5	-0.1
OC(COc1ccc(Cl)cc1)CN1C2=NCCN2c2ccccc21 (configuration not stated)	40.0*	11.0	0.5	-0.7
COc1ccc(OC)c(Nc2cc(C)nc3ccccc23)c1	37.1*	-2.8	-0.1	0.4
COC(=O)c1ccc(-n2c(C)cc(C(=O)COC(=O)c3ccccc3C=O)c2C)cc1	7.0	11.9	0.0	-0.7
O=C(Nc1ccc2c(c1)CCC2)c1ccc2c(c1)OCO2	58.9*	14.7	-0.1	-5.5
c1cncc(Nc2nc(NC3CC3)c3ncn(-c4ccsc4)c3n2)c1	10.8	5.3	-0.1	1.5
COc1cccc(C2Nc3ccc(C(=O)O)cc3C3C=CCC32)c1 (configuration not stated)	6.0	65.3*	-1.7	0.4
SMILES	TEAD-YAP block	MITF primary	FBW7 activator	GPR151 activ
COc1ccccc1C(=O)N/N=C/c1cc(Br)cc(OC)c1O	-13.9	16.4	0.1	-0.4
CN1C(=O)C(=C/C=C/c2ccco2)C(=O)N(C)C1=S	2.0	76.8*	-0.2	-1.0
COc1ccccc1Nc1ncc(C(=O)NCCC(C)C)c2ccccc12	-6.8	14.3	0.1	0.0
NC(=O)c1cccc(Nc2ccc(-n3ccnc3)cc2)c1	7.8	25.0	0.1	-1.4
COc1ccc(CCNc2ncnc3scc(-c4ccccc4)c23)cc1OC	50.4*	-8.9	-0.1	2.7
CCCCN(CC)S(=O)(=O)c1ccccc1[N+](=O)[O-]	47.1*	7.8	-0.2	0.9
O=C1c2ccc(Oc3ccc(Nc4ncnc5sc6c(c45)CCCC6)cc3)cc2C(=O)N1Cc1ccco1	4.7	8.6	0.0	-0.3
O=C(Cc1ccc(Cl)cc1)Nc1ccc(CN2CCOCC2)cc1	-7.5	-3.9	-0.1	-1.0
Cn1cc(C(=O)N/N=C/c2c[nH]c3ccccc23)c2ccccc21	36.8*	2.5	-0.1	-0.4
O=C(CSc1nnc(-c2ccco2)c(-c2ccco2)n1)Nc1cccc(C(=O)O)c1	0.7	26.0	-0.1	0.8
c1ccc2[nH]c(CNc3nc(Nc4ccncn4)nc4c3ncn4-c3ccsc3)nc2c1	82.3*	-0.9	-0.2	-1.6
O=C(Nc1cc(Cl)ccc1Cl)/C(=C/c1cccc([N+](=O)[O-])c1)NC(=O)C1CCCCC1	-3.7	-2.8	-0.2	1.3
